Results filed as inconclusive are left out. Active and inactive are the calls of the source. Calls come from the whole dose curve; as a rule, active = well fitted curve in the direction sought with a large enough effect; inconclusive = small, poorly fitted or top-dose-only effect, or another doubt; inactive = no such curve, though single readings can be large or run the other way.
Each compound was assayed against Pyruvate kinase PKM (Homo sapiens) (UniProt P14618) (assay: Secondary LDH Assay for Activators of Human Pyruvate Kinase M1 Isoform: for Probe SAR). Conditions: purified hPK-M1, LDH-coupled NADH fluorescence kinetic; series mostly up to 58.2 µM.
Source text: NIH Chemical Genomics Center [NCGC]
Matthew G. Vander Heiden, M.D., Ph.D. [Harvard Medical School, 77 Avenue Louis Pasteur, Boston, MA 02115]
Human pyruvate kinase […] (hPK-M1)enzyme was supplied as a highly purified (>95% pure) preparation from Harvard Medical School and a secondary assay was used to evaluate compounds. This assay couples the formation of pyruvate from […] using lactate dehydrogenase (LDH) and NADH. The depletion of NADH is followed in a fluorescent-based kinetic assay that follows the formation of pyruvate to lactate, as catalyzed LDH. Pyruvate kinase substrates, PEP and ADP, were present in the assay at 0.1 mM and 4 mM respectively. In this kinetic assay initial rates were determined by following the fluorescence of NADH depletion.
NCGC Assay Protocol Summary:
Three uL of substrate mix (final concentration, 50 mM Tris-Cl pH 8.0, 200 mM KCl, 15 mM MgCl2, 0.1 mM PEP, 4.0 mM ADP, and 0.2 mM NADH) was dispensed into black-solid 1536 well plates. 23 nL of compounds were delivered by a pin tool and 1 uL of enzyme mix (final concentrations, 10 nM hPK-M1 and 1 uM of LDH) was added. Plates were immediately placed in ViewLux (Perkin Elmer) and NADH fluorescence was determined at 30 second exposure intervals for between 3 and 6 minutes. Data were normalized to the uninhibited controls.

Pyruvate kinase PKM (Homo sapiens), sequence (P14618 whole entry, looked up, canonical isoform): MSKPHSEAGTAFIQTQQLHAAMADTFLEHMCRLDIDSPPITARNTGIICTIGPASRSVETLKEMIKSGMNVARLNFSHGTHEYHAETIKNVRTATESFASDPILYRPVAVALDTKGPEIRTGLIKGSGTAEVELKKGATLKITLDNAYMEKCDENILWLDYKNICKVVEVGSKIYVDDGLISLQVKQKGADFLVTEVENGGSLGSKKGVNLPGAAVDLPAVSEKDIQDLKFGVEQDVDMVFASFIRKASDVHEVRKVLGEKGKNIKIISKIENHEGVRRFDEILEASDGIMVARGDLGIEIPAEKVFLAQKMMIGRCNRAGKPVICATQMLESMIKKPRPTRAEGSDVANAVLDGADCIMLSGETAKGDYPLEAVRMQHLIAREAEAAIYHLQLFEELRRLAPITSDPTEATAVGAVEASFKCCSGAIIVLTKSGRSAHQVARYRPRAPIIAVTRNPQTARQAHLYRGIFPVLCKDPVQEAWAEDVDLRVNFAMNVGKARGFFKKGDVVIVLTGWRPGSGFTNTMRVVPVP

outcome, inactive:
O=C1c2ccccc2C(=O)N1c1cc(=O)c2ccccc2[nH]1
Cc1ccc(NS(=O)(=O)c2ccc3c(c2)n(C)c(=O)n3C)cc1C
Cc1ccc(NS(=O)(=O)c2ccc3[nH]c(=O)[nH]c3c2)cc1C
COc1ccc(Nc2c(-c3ccc(C)o3)nc3ccccn23)cc1
Cc1ccc(NS(=O)(=O)c2cc3c(cc2N(C)C)CCC(=O)N3)cc1C
O=C1CCc2cc(S(=O)(=O)Nc3ccccc3F)ccc2N1
Cc1ccc(NS(=O)(=O)c2ccc3c(c2)N(C)CCO3)cc1C
Cc1ccc(NS(=O)(=O)c2ccc3c(c2)CCC(=O)N3)cc1F
O=C1c2ccccc2C(=O)N1Cc1ccccc1
O=S1(=O)N=C(Oc2ccccc2)c2ccccc21
O=C1CCc2cc(S(=O)(=O)Nc3ccncc3)ccc2N1
Fc1ccccc1-c1ccc(-c2nc3ccc(Cl)cn3c2Nc2ccc(Cl)cc2)o1
O=C1CCc2cc(S(=O)(=O)Nc3cccc(B(O)O)c3)ccc2N1
O=C1CCc2cc(S(=O)(=O)Nc3ccccc3Cl)ccc2N1
Cc1ccc(NS(=O)(=O)c2ccc3c(c2)CCC(=O)N3)cc1Cl
Cc1c(Cl)cccc1NS(=O)(=O)c1cc2c(cc1Cl)CCC(=O)N2
Cc1ccc(NS(=O)(=O)c2cc3c(cc2N2CCCCC2)NC(=O)CC3)cc1C
O=C1CCc2cc(S(=O)(=O)Nc3cccnc3)ccc2N1
O=C1c2ccccc2C(=O)N1c1ccc(Cl)cc1
O=C1c2ccccc2C(=O)N1c1cccc(O)c1
Cc1cccc(NS(=O)(=O)c2ccc3c(c2)CCC(=O)N3)c1
Cc1ccc(NS(=O)(=O)c2ccc(F)cc2)cc1C
O=C1c2ccccc2C(=O)N1c1cccc(Cl)c1
Cc1ccc(NS(=O)(=O)c2ccc(N3CCCC3=O)cc2)cc1C
Cc1cc(N2C(=O)c3ccccc3C2=O)no1
Cc1cccc(OC2=NS(=O)(=O)c3ccccc32)c1
Cc1ccn2c(NC3CCCCC3)c(-c3ccc(C)o3)nc2c1
O=C1c2ccccc2C(=O)N1c1ccncc1
Cc1ccc(NS(=O)(=O)c2ccc3c(c2)CCCC(=O)N3)cc1C
Cc1ccc(NS(=O)(=O)c2cc3c(cc2/C=C/c2ccccc2)NC(=O)CO3)cc1C
O=C1CCc2cc(S(=O)(=O)Nc3ccc(Cl)cc3)ccc2N1
O=C1c2ccccc2C(=O)N1C1CCCCC1
Cc1ccccc1Nc1c(-c2ccc(Cl)s2)nc2ccccn12
Cc1ccc(OC2=NS(=O)(=O)c3ccccc32)cc1
Cc1ccc(Cl)cc1NS(=O)(=O)c1cc2c(cc1Cl)CCC(=O)N2
Cc1ccc(NS(=O)(=O)c2ccc3c(c2)NC(=O)CO3)cc1C
COc1cccc(Cn2ncc3c4sc(S(C)=O)cc4n(C)c3c2=O)c1 (stereo not given)
Cc1ccc2nc(-c3ccc(C)o3)c(Nc3ccc(F)cc3)n2c1
Cc1ccc(NS(=O)(=O)c2ccc3c(c2)CCC(C)(C)O3)cc1C
O=C1c2ccccc2C(=O)N1c1ncccc1O

Reference: PubChem BioAssay AID2620 (National Center for Advancing Translational Sciences (NCATS), 2010)
